# Measured values: PubChem BioAssay (EPA / NIEHS)
# Results filed as inconclusive are left out. Calls of active or inactive are those of the source. How the source made its calls, unless noted: active means hit-call score of the fitted dose curve at least 0.9, where 1 is the maximum; inconclusive means response in the unintended direction; inactive means score below 0.9.
# Assays:
# [1] = TOX21_p53_BLA_p2_viability: Viability Assessment in the Tox21 HCT-116 p53 Agonism Beta-lactamase Assay, Phase 2 (AID 2283591);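 further: compound exposure lasted 16 h at 37 °C; actives lower the ATP signal meaning cytotoxicity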
# In short: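 HCT-116 p53-bla cells (4000/well) rested 5 h at 37C, then received compounds in DMSO (217-fold dilution) for 16 h at 37C, 5% CO2. After the CCF4 read, CellTiter-Glo was added; ATP luminescence was read after 30 min at room temperature.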
# [2] = biological target: Cellular tumor antigen p53 (Homo sapiens) (UniProt P04637); assay: TOX21_p53_BLA_p2_ratio: Tox21 HCT-116 p53 Agonism Beta-lactamase Assay, Ratio, Phase 2 (AID 2283592)
# In short: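 Human colon HCT116 cells with an inducible p53 beta-lactamase reporter are exposed to test chemicals for 16 h at 37C. Reporter induction is read as the 460/530 nm emission ratio after CCF4-AM loading, normalized to DMSO.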
# [3] = TOX21_p53_BLA_p3_viability: Viability Assessment in the Tox21 HCT-116 p53 Agonism Beta-lactamase Assay, Phase 3 (AID 2283593)
# In short: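 HCT-116 cells (4000/well) rested 5 h at 37C, then got DMSO compounds by pin tool (217-fold dilution) for 16 h at 37C, 5% CO2. After the bla read, CellTiter-Glo was added and luminescence read at 30 min, room temperature.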
# [4] = biological target: Cellular tumor antigen p53 (Homo sapiens) (UniProt P04637); assay: TOX21_p53_BLA_p3_ratio: Tox21 HCT-116 p53 Agonism Beta-lactamase Assay, Ratio, Phase 3 (AID 2283596)
# In short: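 HCT116 p53-bla cells (4000/well) given compound in DMSO (217-fold dilution) after 5 h, incubated 16 h at 37C. CCF4-AM substrate 2 h at room temperature; 460/530 nm emission ratio, gain fitted against DMSO.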
# [5] = TOX21_p53_BLA_p4_viability: Viability Assessment in the Tox21 HCT-116 p53 Agonism Beta-lactamase Assay, Phase 4 (AID 2283597);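 further: hits lower the luminescence signal meaning cytotoxicity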
# In short: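 Luminescent ATP readout (CellTiter-Glo, 30 min, room temperature) in the same wells as the p53 bla ratio. HCT116 cells were treated for 16 h at 37C with DMSO-dissolved compounds.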
# [6] = biological target: Cellular tumor antigen p53 (Homo sapiens) (UniProt P04637); assay: TOX21_p53_BLA_p5_ratio: Tox21 HCT-116 p53 Agonism Beta-lactamase Assay, Ratio, Phase 5 (AID 2283599)
# In short: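 HCT-116 cells carrying a p53-inducible beta-lactamase reporter were seeded at 4000 cells/well and dosed after 5 h with compound in DMSO (217-fold dilution). After 16 h at 37C, CCF4-AM substrate was added for 2 h, and the 460/530 nm emission ratio was scored as gain-of-signal versus DMSO.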
# [7] = TOX21_p53_BLA_p5_viability: Viability Assessment in the Tox21 HCT-116 p53 Agonism Beta-lactamase Assay, Phase 5 (AID 2283600)
# In short: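 Seeded cells (4000/well) settle 5 h before compound addition. Plates then incubate 16 h at 37C, receive FRET substrate for 2 h, and finally CellTiter-Glo, with luminescence measured after a 30 min room-temperature incubation.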
# [8] = biological target: Cellular tumor antigen p53 (Homo sapiens) (UniProt P04637); assay: TOX21_p53_BLA_p4_ratio: Tox21 HCT-116 p53 Agonism Beta-lactamase Assay, Ratio, Phase 4 (AID 2283601)
# In short: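 HCT116 cells carrying an inducible beta-lactamase reporter were plated at 4000 cells/well, rested 5 h, then exposed to compounds in DMSO (217-fold dilution) for 16 h at 37C. CCF4-AM substrate was loaded 2 h at room temperature; 460/530 nm emission ratio scored gain-of-signal versus DMSO.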
# [9] = biological target: PGR (gene 5241) (UniProt P06401); assay: TOX21_PR_BLA_Followup_Antagonist_ratio: Tox21 HEK293 Progesterone Receptor (PR) Antagonism Beta-lactamase Follow-Up Assay, Ratio (AID 2283934)
# In short: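 PR-UAS-bla HEK293T cells, 3,000/well in 2% charcoal-stripped FBS, given compound plus 1nM R5020 agonist for 16 hr at 37C. Beta-lactamase FRET substrate 2 hours, ratio cleaved/uncleaved fluorescence; viability by CellTiter-Glo in same wells.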
# [10] = TOX21_PR_BLA_Followup_Agonist_viability: Viability Assessment in the Tox21 HEK293 Progesterone Receptor (PR) Agonism Beta-lactamase Follow-Up Assay (AID 2283935);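 further: signal loss means lower viability so actives are cytotoxic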
# In short: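 PR-UAS-bla HEK293T cells in 2% charcoal-stripped FBS medium, plated 6 hr before compound addition, exposed 16 hr at 37C. Viability read by CellTiter-Glo ATP luminescence after 30 min at room temperature, in the same wells as the beta-lactamase readout.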
# [11] = TOX21_PR_BLA_Followup_Antagonist_viability: Viability Assessment in the Tox21 HEK293 Progesterone Receptor (PR) Antagonism Beta-lactamase Follow-Up Assay (AID 2283936);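 further: hits lower the luminescence signal meaning cytotoxicity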
# In short: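 PR-UAS-bla HEK293T cells (3,000/well, 2% charcoal-stripped FBS) given compound plus R5020 agonist, 16 h at 37C. CellTiter-Glo added after bla read, 30 min at room temperature; luminescence loss indicates cytotoxicity.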
# [12] = biological target: PGR (gene 5241) (UniProt P06401); assay: TOX21_PR_LUC_Followup_Antagonist: Tox21 HEK293 Progesterone Receptor (PR) Antagonism Luciferase Follow-Up Assay (AID 2283938);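 further: curve fitted upward as signal gain over DMSO baseline despite antagonist label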
# In short: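 Luciferase reporter in HEK293-PR-A-luc cells: 16 h compound treatment at 37C, ONE-Glo luminescence detection, DMSO as negative control and baseline.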
# [13] = TOX21_PR_LUC_Followup_Antagonist_viability: Viability Assessment in the Tox21 HEK293 Progesterone Receptor (PR) Antagonism Luciferase Follow-Up Assay (AID 2283940)
# In short: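 HEK293-PR-A-luc cells kept in charcoal-stripped FBS medium were plated 5 h before compound addition, then exposed 16 h at 37C; viability read as cellular ATP by luciferase luminescence, loss of signal indicating cytotoxicity.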
# [14] = TOX21_PR_LUC_Followup_Agonist_viability: Viability Assessment in the Tox21 HEK293 Progesterone Receptor (PR) Agonism Luciferase Follow-Up Assay (AID 2283941);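 further: loss of signal means cytotoxicity so actives lower viability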
# In short: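 HEK293-PR-A-luc cells, kept in 10% charcoal-stripped FBS medium, were treated with compounds for 16 h at 37C. Viability read as cellular ATP by luciferase-coupled luminescence; loss of signal indicates cytotoxicity.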
# [15] = biological target: PGR (gene 5241) (UniProt P06401); assay: TOX21_PR_BLA_Followup_Agonist_ratio: Tox21 HEK293 Progesterone Receptor (PR) Agonism Beta-lactamase Follow-Up Assay, Ratio (AID 2283933)
# In short: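 PR-UAS-bla HEK293T cells in medium with 2% charcoal-stripped FBS were dosed after 6 h plating and incubated 16 h at 37C. LiveBLAzer FRET substrate was added for 2 h at room temperature. Cleaved/uncleaved substrate ratio fitted against DMSO; CellTiter-Glo viability run in the same wells.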
# [16] = biological target: PGR (gene 5241) (UniProt P06401); assay: TOX21_PR_LUC_Followup_Agonist: Tox21 HEK293 Progesterone Receptor (PR) Agonism Luciferase Follow-Up Assay (AID 2283937; active means hit-call score of the fitted dose curve at least 0.9, where 1 is the maximum; inactive means score below 0.9)
# In short: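 HEK293-PR-A-luc cells, conditioned 5 days in 10% charcoal-stripped FBS medium, seeded 3,000/well for 5 h, then compound-treated 16 h at 37C. ONE-Glo luminescence read after 30 min at room temperature; gain of signal versus DMSO.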
# Sequence of Cellular tumor antigen p53 (Homo sapiens) (P04637 whole entry, looked up): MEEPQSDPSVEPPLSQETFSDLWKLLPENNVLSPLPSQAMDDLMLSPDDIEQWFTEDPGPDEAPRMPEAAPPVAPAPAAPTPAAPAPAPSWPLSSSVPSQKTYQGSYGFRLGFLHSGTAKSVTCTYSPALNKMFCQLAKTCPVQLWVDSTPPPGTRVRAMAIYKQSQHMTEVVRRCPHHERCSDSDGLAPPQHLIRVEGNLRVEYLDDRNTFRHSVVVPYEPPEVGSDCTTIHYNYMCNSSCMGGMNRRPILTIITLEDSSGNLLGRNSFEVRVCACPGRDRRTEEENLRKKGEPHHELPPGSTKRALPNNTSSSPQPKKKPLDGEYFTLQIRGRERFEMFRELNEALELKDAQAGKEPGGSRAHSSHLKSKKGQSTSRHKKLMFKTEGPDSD
# Sequence of PGR (gene 5241) (P06401 whole entry, looked up): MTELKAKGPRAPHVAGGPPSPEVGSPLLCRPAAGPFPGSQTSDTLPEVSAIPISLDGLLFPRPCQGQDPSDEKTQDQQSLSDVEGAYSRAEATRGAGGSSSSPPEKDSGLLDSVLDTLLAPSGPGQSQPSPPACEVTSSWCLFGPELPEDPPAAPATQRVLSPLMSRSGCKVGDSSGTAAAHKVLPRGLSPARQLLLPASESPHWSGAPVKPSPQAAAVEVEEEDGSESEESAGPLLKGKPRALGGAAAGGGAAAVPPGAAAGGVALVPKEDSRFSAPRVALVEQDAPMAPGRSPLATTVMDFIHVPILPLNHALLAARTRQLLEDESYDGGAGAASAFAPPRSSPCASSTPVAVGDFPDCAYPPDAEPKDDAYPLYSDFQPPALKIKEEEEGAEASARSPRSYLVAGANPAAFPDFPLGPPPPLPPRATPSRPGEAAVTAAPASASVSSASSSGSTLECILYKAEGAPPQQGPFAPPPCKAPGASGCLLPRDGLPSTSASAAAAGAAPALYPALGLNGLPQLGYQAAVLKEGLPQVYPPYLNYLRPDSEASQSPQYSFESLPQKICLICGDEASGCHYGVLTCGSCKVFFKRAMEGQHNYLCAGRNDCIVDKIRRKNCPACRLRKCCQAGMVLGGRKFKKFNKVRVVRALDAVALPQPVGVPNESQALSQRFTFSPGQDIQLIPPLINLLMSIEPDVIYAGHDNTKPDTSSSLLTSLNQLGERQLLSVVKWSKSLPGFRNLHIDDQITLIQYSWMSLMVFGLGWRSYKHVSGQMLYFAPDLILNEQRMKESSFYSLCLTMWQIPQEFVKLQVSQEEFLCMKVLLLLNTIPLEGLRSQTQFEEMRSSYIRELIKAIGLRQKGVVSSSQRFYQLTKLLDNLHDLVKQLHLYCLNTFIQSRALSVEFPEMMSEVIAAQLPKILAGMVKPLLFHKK
structure (smiles),measurement,setting,value
COCCOC(=O)C1=C(C)NC(C)=C(C(=O)OC/C=C/c2ccccc2)C1c1cccc([N+](=O)[O-])c1 (centres undefined),outcome,[1],inactive
same,outcome,[2],inactive
same,outcome,[3],inactive
same,outcome,[4],inactive
same,outcome,[5],inactive
same,outcome,[6],inactive
same,outcome,[7],inactive
same,outcome,[8],inactive
same,AC50,[9],6.12 µM (active)
same,outcome,[10],inactive
same,outcome,[11],inactive
same,AC50,[12],7.18 µM (active)
same,outcome,[13],inactive
same,outcome,[14],inactive
Oc1ccc(N=Nc2ccccc2)cc1,outcome,[1],inactive
same,AC50,[2],87.4 µM (active)
same,AC50,[3],75 µM (active)
same,AC50,[4],87.5 µM (active)
same,AC50,[5],75.7 µM (active)
same,AC50,[6],74.7 µM (active)
same,outcome,[7],inactive
same,AC50,[8],87.8 µM (active)
same,outcome,[15],inactive
same,AC50,[9],27.5 µM (active)
same,outcome,[10],inactive
same,outcome,[11],inactive
same,outcome,[16],inactive
same,outcome,[12],inactive
same,outcome,[13],inactive
same,outcome,[14],inactive
Cc1ccc(/C=N/n2c(-c3ccccc3)csc2=S)cc1,outcome,[1],inactive
same,outcome,[2],inactive
same,outcome,[3],inactive
same,outcome,[4],inactive
same,outcome,[5],inactive
same,outcome,[6],inactive
same,outcome,[7],inactive
same,outcome,[8],inactive
same,AC50,[9],23 µM (active)
same,outcome,[10],inactive
same,outcome,[11],inactive
same,outcome,[12],inactive
same,outcome,[13],inactive
same,outcome,[14],inactive
CC[C@@H](C(=O)O)[C@@H]1O[C@@H]([C@@H](C)[C@H](O)[C@H](C)C(=O)[C@H](CC)[C@H]2O[C@]3(C=C[C@@H](O)[C@]4(CC[C@@](C)([C@H]5CC[C@](O)(CC)[C@H](C)O5)O4)O3)[C@H](C)C[C@@H]2C)[C@@H](C)C[C@@H]1C,outcome,[1],inactive
same,AC50,[2],4.53 µM (active)
same,outcome,[3],inactive
same,AC50,[4],7.64 µM (active)
same,outcome,[5],inactive
same,AC50,[6],7.63 µM (active)
same,outcome,[7],inactive
same,AC50,[8],5.21 µM (active)
O=C(Nc1ccc(Cl)c(Cl)c1)C1CC1,outcome,[1],inactive
same,outcome,[2],inactive
same,outcome,[3],inactive
same,outcome,[4],inactive
same,outcome,[5],inactive
same,outcome,[6],inactive
same,outcome,[7],inactive
same,outcome,[8],inactive
same,outcome,[15],inactive
same,outcome,[9],inactive
same,outcome,[10],inactive
same,outcome,[11],inactive
same,outcome,[16],inactive
same,outcome,[12],inactive
same,outcome,[13],inactive
same,outcome,[14],inactive
COC(=O)C1=C(C)NC(C)=C(C(=O)OCCN2CCN(C(c3ccccc3)c3ccccc3)CC2)C1c1cccc([N+](=O)[O-])c1 (centres undefined),outcome,[1],inactive
same,outcome,[2],inactive
same,outcome,[3],inactive
same,outcome,[4],inactive
same,outcome,[5],inactive
same,outcome,[6],inactive
same,outcome,[7],inactive
same,outcome,[8],inactive
same,outcome,[15],inactive
same,outcome,[9],inactive
same,outcome,[10],inactive
same,outcome,[11],inactive
same,outcome,[16],inactive
same,AC50,[12],23 µM (active)
same,outcome,[13],inactive
same,outcome,[14],inactive
